Values joined by “and” are separate entries in the source; they are usually repeats but may differ in a detail not shown here. Equal values may be shown once. Results filed as inconclusive are left out. Active and inactive are the calls of the source. Unless noted, calls follow the shape of the full dose curve.
What was measured:
[1] = target: Estrogen receptor (Homo sapiens) (UniProt P03372); assay: qHTS assay for small molecule agonists of estrogen receptor alpha signaling (AID 588514);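 also: 0% = vehicle only and 100% = reference agonist; nearly all actives have a fitted effect of over 70% in size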
Summary of the method: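 EC50 and efficacy came from Hill fits of beta-lactamase reporter signal (CCF4 dye, 2 h at room temperature) scaled between DMSO and 20 nM 17-beta-estradiol. Agonist mode: HEK293 ER-alpha-UAS-bla cells in charcoal/dextran-stripped serum medium, 18 h compound exposure at 37 C.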

[2] = target: Androgen receptor (Homo sapiens) (UniProt P10275); assay: qHTS assay for small molecule agonists of androgen receptor signaling (AID 588515; active = well fitted curve in the direction sought with a large enough effect in the signal ratio, with a control signal flat; the % refers to the signal ratio; also: % is scaled to controls: 0 for no effect and ±100 for the full control effect); conditions: AR-UAS-bla HEK293, beta-lactamase ratio, agonist 16 h; stronger effect = higher value
Summary of the method: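 Stimulation of an AR-responsive β-lactamase reporter in GripTite HEK293 cells was measured after 16 h compound exposure at 37 °C, via CCF4 fluorescence after 2 h RT. EC50 from Hill fits, normalized to R1881 at 30 nM.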

[3] = target: Bile acid receptor (Homo sapiens) (UniProt Q96RI1); assay: qHTS assay for small molecule antagonists of farnesoid X receptor signaling (AID 588526); also: % is scaled to controls: 0 for no effect and ±100 for the full control effect
Summary of the method: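 Antagonist mode: titrated compounds tested against chenodeoxycholic acid stimulation (normalized to 50 uM CDCA and DMSO) in GeneBLAzer HEK293T cells for 16 h. Beta-lactamase read by CCF4 fluorescence; IC50 from Hill fits.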

[4] = target: Peroxisome proliferator-activated receptor gamma (Homo sapiens) (UniProt P37231); assay: qHTS assay for small molecule agonists of peroxisome proliferator-activated receptor gamma signaling (AID 588536; active = well fitted curve in the direction sought with a large enough effect in the signal ratio, with a control signal flat, not every such curve was filed as active; the % refers to the signal ratio;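 also: 0% = DMSO basal wells and 100% = rosiglitazone at 2 µM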)
Summary of the method: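 Beta-lactamase reporter read-out: CCF4 fluorescence (ex 405, em 460/530 nm) after 2 h at RT. HEK293 GeneBLAzer cells were treated for 16 h at 37 C. Hill fits gave EC50 and efficacy versus 2 uM rosiglitazone (100%) and DMSO (0%).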

[5] = target: Peroxisome proliferator-activated receptor gamma (Homo sapiens) (UniProt P37231); assay: qHTS assay for small molecule antagonists of peroxisome proliferator-activated receptor gamma signaling (AID 588537; active = well fitted inhibition curve with a large enough effect in the signal ratio, with a control signal flat, not every such curve was filed as active; the % refers to the signal ratio;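 also: reporter cells co-stimulated with 50 nM rosiglitazone agonist during compound treatment; % of control where 0% means no effect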)
Summary of the method: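 Fluorescence at 460 and 530 nm (405 nm excitation) reported beta-lactamase cleavage of CCF4 after 2 h room-temperature loading. HEK293 reporter cells in 1% charcoal/dextran-treated FBS had received compound and rosiglitazone for 16 h.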

[6] = target: Vitamin D3 receptor (Homo sapiens) (UniProt P11473); assay: qHTS assay for small molecule agonists of vitamin D receptor signaling (AID 588543);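 also: 0% = DMSO basal and 100% = reference agonist control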
Summary of the method: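 qHTS in agonist mode: compound titrations stimulate a VDR-driven β-lactamase reporter in HEK293T cells over 16 h at 37 °C. Response normalized to 50 nM 1α,25-dihydroxyvitamin D3 = 100%, DMSO = 0%; Hill fitting gives EC50 and maximal response.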

[7] = qHTS assay for small molecule agonists of retinoid X receptor alpha signaling (AID 588544); conditions: HEK293T RXRa-UAS-bla, beta-lactamase reporter, 18 h; 530 nm emission;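 as to activation: 0% = DMSO basal wells and 100% = reference agonist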
[8] = target: Retinoic acid receptor RXR-alpha (Homo sapiens) (UniProt P19793); assay: as above
[9] = target: Thyroid hormone receptor beta (Homo sapiens) (UniProt P10828); assay: qHTS assay for small molecule agonists of thyroid hormone receptor beta signaling (AID 588545)
Summary of the method: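 Agonist activity was read as beta-lactamase CCF4 fluorescence (405 ex, 460/530 em), scaled between DMSO (0%) and 10 nM T3 (100%), then Hill-fitted for EC50 and efficacy. HEK 293 TR-UAS-bla cells in 2% charcoal/dextran FBS medium were exposed 18 h at 37 C.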

[10] = qHTS assay for small molecule antagonists of retinoid X receptor alpha signaling (AID 588546; active = well fitted inhibition curve with a large enough effect in the signal ratio, with a control signal flat, not every such curve was filed as active; the % refers to the signal ratio;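 also: cells stimulated with 9-cis-retinoic acid as agonist; % is scaled to controls: 0 for no effect and ±100 for the full control effect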); conditions: HEK293T RXRa-UAS-bla, beta-lactamase ratio, antagonist mode; measured here: W530 green channel, cytotoxicity proxy
Summary of the method: (§1)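 Beta-lactamase reporter inhibition, read as CCF4 fluorescence ratio (ex 405, em 460/530 nm) after 2 h at RT. HEK293T UAS-bla cells, 2500/well, were stimulated with 9-cis-RA at 500 or 100 nM final alongside test compound for 18 h at 37 C.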

[11] = target: Retinoic acid receptor RXR-alpha (Homo sapiens) (UniProt P19793); assay: as above; conditions: HEK293T RXRa-UAS-bla, beta-lactamase ratio, antagonist mode
Summary of the method: as §1

[12] = target: Thyroid hormone receptor beta (Homo sapiens) (UniProt P10828); assay: qHTS assay for small molecule antagonists of thyroid hormone receptor beta signaling (AID 588547; active = well fitted inhibition curve with a large enough effect in the signal ratio, with a control signal flat, not every such curve was filed as active; the % refers to the signal ratio;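 also: cells stimulated with 0.4 nM T3 agonist during compound exposure; series mostly up to about 77 µM; % is scaled to controls: 0 for no effect and ±100 for the full control effect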); conditions: TR-UAS-bla HEK293, beta-lactamase ratio, antagonist mode, 18 h
Summary of the method: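 TR-UAS-bla GripTite HEK293 cells in 2% charcoal/dextran FBS medium; compounds 0.59 nM to 92 uM with T3 at 0.4nM final, 18 h at 37 C. Beta-lactamase read by CCF4 fluorescence (460/530 nm); Hill fits gave IC50 and efficacy.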

[13] = target: Voltage-gated inwardly rectifying potassium channel KCNH2 (Homo sapiens) (UniProt Q12809); assay: qHTS Assay for Small Molecule Inhibitors of the Human hERG Channel Activity (AID 588834; active = well fitted inhibition curve with a large enough effect;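 also: lower thallium flux fluorescence means stronger hERG block; nearly all actives have a fitted effect of over 50% in size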; also: potency is read from the fitted curve at half-maximal effect)
Summary of the method: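 Cells were infected with hERG-BacMam virus for 4 hrs at room temperature, grown overnight, then seeded at 2000/well. After dye loading and roughly 10 min compound treatment, thallium influx was triggered and fluorescence recorded.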

[14] = target: Luciferin 4-monooxygenase (Photinus pyralis) (UniProt P08659); assay: Biochemical firefly luciferase enzyme assay for NPC (AID 624030; active = well fitted inhibition curve with a large enough effect;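 also: purified P. pyralis luciferase at 10 nM with luciferin and ATP substrate; series mostly up to about 59 µM; 0% = DMSO and -100% = full luciferase inhibition by PTC124 control; nearly all actives have a fitted effect of over 70% in size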)
Summary of the method: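 Purified P. pyralis luciferase at 10 nM in 50 mM Tris Acetate (final), luminescence read within 5 minutes of enzyme addition to compounds. Activity normalised to PTC124 versus DMSO; concentration-response curves classed by r2, magnitude and activity.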

[15] = target: Glucocorticoid receptor (Homo sapiens) (UniProt P04150); assay: qHTS assay for small molecule agonists of glucocorticoid receptor signaling (AID 588532; active = well fitted curve in the direction sought with a large enough effect in the signal ratio, with a control signal flat; the % refers to the signal ratio;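 also: 100% = dexamethasone at 0.1 µM and 0% = DMSO only wells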); conditions: HeLa MMTV-bla, beta-lactamase ratio, agonist, 18 h; stronger effect = higher value; percent of dexamethasone control, DMSO zero
Summary of the method: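 MMTV-bla HeLa beta-lactamase reporter cells in 1% charcoal/dextran FBS medium, compounds up to 92 uM for 18 h at 37 C, CCF4 readout; normalized to 0.1 uM dexamethasone (100%), EC50 and efficacy from Hill fits.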

[16] = target: Glucocorticoid receptor (Homo sapiens) (UniProt P04150); assay: qHTS assay for small molecule antagonists of glucocorticoid receptor signaling (AID 588533; active = well fitted inhibition curve with a large enough effect in the signal ratio, with a control signal flat, not every such curve was filed as active; the % refers to the signal ratio; also: % is scaled to controls: 0 for no effect and ±100 for the full control effect)
Summary of the method: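 Antagonist-mode qHTS: compound titrations added to GRE-bla HeLa cells, then dexamethasone 2 nM final; 18 h, 37 C. CCF4 FRET fluorescence normalized to dexamethasone and DMSO; IC50 from Hill fit.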

[17] = qHTS assay for small molecule antagonists of peroxisome proliferator-activated receptor delta signaling (AID 588535); conditions: HEK293T PPARd-UAS-bla, beta-lactamase FRET ratio, 18 h; 460 nm channel;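 also: cells co-treated with a PPAR-delta agonist as stimulator during compound exposure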
Summary of the method: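 Fluorescence from CCF4-loaded GeneBLAzer PPAR-delta-UAS-bla HEK293T cells (2 hrs RT loading) quantified reporter inhibition after an 18 hr, 37 C compound exposure across a titration.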

[18] = target: Vitamin D3 receptor (Homo sapiens) (UniProt P11473); assay: qHTS assay for small molecule antagonists of vitamin D receptor signaling (AID 588541)
Summary of the method: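 VDR-UAS-bla HEK293T cells in 2% charcoal-stripped FBS were stimulated with 1-alpha,25-dihydroxyvitamin D3 (3 nM final) plus compound for 16 h at 37 C. The beta-lactamase CCF4 readout was normalized to 50 nM agonist and DMSO, and Hill fits gave IC50.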

Chain of Peroxisome proliferator-activated receptor gamma (Homo sapiens) (P37231 whole entry, looked up): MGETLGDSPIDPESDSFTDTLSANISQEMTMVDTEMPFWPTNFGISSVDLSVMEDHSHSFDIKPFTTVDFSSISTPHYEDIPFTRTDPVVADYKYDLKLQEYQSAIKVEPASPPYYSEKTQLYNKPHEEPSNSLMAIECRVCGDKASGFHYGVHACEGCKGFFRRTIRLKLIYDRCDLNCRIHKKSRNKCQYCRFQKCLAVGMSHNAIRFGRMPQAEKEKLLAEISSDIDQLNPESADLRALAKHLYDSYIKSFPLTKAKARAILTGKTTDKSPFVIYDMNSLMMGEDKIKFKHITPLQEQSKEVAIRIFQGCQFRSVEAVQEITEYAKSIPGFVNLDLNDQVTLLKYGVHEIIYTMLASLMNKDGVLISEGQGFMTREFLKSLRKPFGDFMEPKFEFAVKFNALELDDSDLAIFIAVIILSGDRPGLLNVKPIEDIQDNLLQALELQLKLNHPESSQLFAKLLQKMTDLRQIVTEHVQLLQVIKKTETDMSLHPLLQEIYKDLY
Chain of Retinoic acid receptor RXR-alpha (Homo sapiens) (P19793 whole entry, looked up): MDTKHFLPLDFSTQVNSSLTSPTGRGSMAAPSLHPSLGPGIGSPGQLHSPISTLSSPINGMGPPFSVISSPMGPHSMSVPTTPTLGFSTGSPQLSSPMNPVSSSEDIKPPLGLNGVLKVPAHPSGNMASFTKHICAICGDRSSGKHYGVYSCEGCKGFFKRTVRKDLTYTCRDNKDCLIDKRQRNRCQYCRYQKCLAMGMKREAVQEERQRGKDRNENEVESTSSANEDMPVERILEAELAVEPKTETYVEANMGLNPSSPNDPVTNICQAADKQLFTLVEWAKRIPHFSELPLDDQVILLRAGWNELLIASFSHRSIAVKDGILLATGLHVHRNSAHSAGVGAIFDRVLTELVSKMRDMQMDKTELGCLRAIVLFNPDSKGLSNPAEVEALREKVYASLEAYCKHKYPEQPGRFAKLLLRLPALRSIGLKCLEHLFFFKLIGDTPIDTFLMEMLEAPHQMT
Chain of Vitamin D3 receptor (Homo sapiens) (P11473 whole entry, looked up): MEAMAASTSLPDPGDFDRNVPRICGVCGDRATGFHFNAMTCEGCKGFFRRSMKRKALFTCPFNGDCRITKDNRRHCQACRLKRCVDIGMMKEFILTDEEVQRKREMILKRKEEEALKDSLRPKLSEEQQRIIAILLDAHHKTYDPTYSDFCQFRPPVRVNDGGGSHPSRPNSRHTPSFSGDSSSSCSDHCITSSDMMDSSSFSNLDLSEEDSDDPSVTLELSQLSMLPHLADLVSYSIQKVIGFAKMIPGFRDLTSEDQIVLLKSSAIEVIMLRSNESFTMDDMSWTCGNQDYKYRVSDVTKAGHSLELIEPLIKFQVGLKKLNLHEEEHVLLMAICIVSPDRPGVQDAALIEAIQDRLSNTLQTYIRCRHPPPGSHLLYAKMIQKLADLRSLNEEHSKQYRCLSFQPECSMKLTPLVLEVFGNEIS
Chain of Glucocorticoid receptor (Homo sapiens) (P04150 whole entry, looked up): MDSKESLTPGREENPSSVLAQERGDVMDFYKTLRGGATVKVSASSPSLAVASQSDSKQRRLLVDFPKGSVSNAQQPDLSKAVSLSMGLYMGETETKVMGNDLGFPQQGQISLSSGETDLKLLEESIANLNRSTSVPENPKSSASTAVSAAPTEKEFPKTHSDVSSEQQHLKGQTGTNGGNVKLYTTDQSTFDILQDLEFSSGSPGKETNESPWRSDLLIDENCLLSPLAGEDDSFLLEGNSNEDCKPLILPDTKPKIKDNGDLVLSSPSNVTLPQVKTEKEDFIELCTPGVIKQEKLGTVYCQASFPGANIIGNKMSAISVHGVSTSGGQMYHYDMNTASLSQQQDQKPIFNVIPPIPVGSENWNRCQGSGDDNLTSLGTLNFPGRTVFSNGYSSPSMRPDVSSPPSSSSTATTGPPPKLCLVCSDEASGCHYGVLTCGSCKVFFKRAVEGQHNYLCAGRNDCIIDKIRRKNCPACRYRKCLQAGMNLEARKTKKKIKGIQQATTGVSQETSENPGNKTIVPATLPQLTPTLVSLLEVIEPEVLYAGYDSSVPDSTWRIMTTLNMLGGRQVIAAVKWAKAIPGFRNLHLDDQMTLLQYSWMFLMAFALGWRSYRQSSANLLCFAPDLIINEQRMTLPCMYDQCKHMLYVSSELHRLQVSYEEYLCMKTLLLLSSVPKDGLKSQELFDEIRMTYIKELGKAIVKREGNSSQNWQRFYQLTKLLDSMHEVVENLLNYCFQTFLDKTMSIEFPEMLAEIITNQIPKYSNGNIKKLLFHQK
Chain of Voltage-gated inwardly rectifying potassium channel KCNH2 (Homo sapiens) (Q12809 whole entry, looked up): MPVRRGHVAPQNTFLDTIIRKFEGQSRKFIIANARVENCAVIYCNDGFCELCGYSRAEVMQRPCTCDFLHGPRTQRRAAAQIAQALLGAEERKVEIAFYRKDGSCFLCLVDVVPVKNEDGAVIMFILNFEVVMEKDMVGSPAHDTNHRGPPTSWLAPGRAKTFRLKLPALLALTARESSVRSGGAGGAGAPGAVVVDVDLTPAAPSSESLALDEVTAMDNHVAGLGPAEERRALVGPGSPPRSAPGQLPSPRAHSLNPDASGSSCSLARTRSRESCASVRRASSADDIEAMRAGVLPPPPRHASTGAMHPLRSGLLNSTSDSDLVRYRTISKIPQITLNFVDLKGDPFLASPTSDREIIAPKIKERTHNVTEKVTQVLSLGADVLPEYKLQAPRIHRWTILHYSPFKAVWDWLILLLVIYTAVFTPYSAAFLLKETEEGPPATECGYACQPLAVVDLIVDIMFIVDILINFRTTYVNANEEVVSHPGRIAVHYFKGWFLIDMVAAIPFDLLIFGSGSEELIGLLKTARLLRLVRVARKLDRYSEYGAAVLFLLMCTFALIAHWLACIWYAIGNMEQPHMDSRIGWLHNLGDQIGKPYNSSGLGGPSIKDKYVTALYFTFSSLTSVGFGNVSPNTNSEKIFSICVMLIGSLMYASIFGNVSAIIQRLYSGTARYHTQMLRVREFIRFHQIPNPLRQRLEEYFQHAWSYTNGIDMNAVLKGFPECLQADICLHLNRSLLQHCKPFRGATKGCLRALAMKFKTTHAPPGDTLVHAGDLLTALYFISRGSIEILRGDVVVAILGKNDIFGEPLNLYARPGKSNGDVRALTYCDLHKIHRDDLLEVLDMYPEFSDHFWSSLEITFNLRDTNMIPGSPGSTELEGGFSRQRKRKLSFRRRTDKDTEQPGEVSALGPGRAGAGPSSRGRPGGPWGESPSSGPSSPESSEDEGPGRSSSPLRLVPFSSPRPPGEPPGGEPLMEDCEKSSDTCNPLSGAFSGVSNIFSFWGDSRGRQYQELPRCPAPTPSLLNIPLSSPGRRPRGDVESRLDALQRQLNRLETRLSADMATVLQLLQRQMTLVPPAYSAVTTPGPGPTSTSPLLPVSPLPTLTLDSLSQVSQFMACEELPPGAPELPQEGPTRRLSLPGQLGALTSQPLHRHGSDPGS
Chain of Thyroid hormone receptor beta (Homo sapiens) (P10828 whole entry, looked up): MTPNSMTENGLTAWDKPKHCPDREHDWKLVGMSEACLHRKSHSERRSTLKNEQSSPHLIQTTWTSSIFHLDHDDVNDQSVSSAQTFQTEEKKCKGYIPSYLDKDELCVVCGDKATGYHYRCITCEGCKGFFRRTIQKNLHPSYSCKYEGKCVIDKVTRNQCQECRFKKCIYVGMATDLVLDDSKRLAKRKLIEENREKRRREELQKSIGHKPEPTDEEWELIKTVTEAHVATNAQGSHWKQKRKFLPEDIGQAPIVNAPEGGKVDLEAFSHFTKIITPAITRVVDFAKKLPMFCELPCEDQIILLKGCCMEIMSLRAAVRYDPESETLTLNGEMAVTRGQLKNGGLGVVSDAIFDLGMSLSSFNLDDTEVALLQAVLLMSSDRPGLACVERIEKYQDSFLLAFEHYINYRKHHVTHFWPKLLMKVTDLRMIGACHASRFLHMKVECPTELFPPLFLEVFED
Chain of Bile acid receptor (Homo sapiens) (Q96RI1 whole entry, looked up): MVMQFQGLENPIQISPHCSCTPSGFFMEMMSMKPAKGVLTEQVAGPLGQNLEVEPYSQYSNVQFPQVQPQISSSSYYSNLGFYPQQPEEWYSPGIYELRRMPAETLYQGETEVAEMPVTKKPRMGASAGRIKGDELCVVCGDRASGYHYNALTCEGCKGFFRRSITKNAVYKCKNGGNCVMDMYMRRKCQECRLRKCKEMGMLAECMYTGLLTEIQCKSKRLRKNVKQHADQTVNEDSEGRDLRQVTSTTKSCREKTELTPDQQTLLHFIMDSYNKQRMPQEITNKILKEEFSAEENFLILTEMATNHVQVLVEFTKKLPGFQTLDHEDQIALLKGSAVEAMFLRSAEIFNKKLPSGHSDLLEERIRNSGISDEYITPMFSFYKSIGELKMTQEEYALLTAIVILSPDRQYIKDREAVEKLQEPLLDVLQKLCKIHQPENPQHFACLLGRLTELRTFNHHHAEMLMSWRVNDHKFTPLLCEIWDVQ
Chain of Estrogen receptor (Homo sapiens) (P03372 whole entry, looked up): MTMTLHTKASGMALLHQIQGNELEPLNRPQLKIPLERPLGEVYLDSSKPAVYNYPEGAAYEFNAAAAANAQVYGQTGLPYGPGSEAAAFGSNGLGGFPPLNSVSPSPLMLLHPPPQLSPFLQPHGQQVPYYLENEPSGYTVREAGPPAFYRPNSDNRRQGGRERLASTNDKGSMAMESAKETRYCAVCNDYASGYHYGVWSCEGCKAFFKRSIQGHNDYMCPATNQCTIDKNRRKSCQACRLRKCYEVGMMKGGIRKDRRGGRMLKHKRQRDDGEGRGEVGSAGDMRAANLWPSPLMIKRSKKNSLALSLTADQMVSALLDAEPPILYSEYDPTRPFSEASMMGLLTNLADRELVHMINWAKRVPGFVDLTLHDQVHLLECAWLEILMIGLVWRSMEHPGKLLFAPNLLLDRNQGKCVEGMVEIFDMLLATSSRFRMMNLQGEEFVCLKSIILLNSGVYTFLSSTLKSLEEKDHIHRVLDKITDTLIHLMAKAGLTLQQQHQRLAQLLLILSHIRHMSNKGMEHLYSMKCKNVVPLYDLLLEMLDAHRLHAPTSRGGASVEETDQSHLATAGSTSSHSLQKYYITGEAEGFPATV

Nc1cccc2c(N)cccc12
9.18%: max response [7]
inactive: outcome [1] | activation [2] -5.98% and -0.762% | outcome [3] | outcome [4] | outcome [5] | outcome [6] | Potency [8] | outcome [9] | max response [11] -3.27% and -4.14% | activity change % (negative = inhibition) [12] 0% and 7.22% | Potency [13] | Potency [14]
0.949% and -3.88%: max response [10]

O=C(Oc1ccccc1)c1cccc(C(=O)Oc2ccccc2)c1
inactive: outcome [3] | activation [15] -8.17% | outcome [16] | outcome [5] | outcome [18] | outcome [6] | Potency [8] | outcome [9] | max response [11] -33.4% | activity change % (negative = inhibition) [12] 0.996%
15.8%: max response [7]
0.814%: max response [10]
22.4%: max response [17]

Cn1cnc2c(NCc3ccccc3)nc(NCCO)nc21
inactive: Potency [13]

O=C(Oc1ccccc1)c1ccccc1O
inactive: outcome [1] | outcome [16] | outcome [4] | outcome [5] | outcome [9] | max response [11] 0.088% and -1.29% | activity change % (negative = inhibition) [12] -5.55% and -2.84% | Potency [14]
8.83% and -6.1%: max response [10]

Brc1ccc([C@H]2CN3CCSC3=N2)cc1
active: Potency [13] 11.2 µM
